Assay outcomes: PubChem BioAssay, several laboratories
A selection: hits, their analogues and other compounds. The true share with any hit is near 2.3%.
MEKK2 WT-MEK5 – raises or lowers MEK5 binding to wildtype human MEKK2 PB1 domain. bead flow cytometry, Alexa488-MEK5 binding to MEKK2 WT; actives lie on both sides. 290,000 tested, 1.1% active. Q9Y2U5. binding response (% of control), % at 10 µM; in the data active = binding response below about 67% or above about 130%; inconclusive = no clear call, values can overlap the other calls; inactive = in between
MEKK3 PB1 HTS – raises or lowers MEK5 binding to the human MEKK3 PB1 domain; Q99759; binding response (% of control), % at 10 µM; 290,000 tested, 1.4% active; AID 1529; bead-based flow cytometry, Alexa488-MEK5 binding to MEKK3; actives lie on both sides; 0 = blocked by unlabeled MEK5, 100 = vehicle;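 active = binding response more than 3 SD above or below the average of its plate-row segment, actives on both sides; inconclusive = wells at one plate position flagged as instrument error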;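 note: Alexa488 bead fluorescence after subtracting the streptavidin-only scavenger bead signal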
MEKK2mut PB1 HTS – signal of MEK5 binding to mutant human MEKK2 PB1 domain; AID 1530; percent response, % at 10 µM; bead flow cytometry, Alexa488-MEK5 binding to MEKK2 mutant; 290,000 tested, 0.35% active; in the data active = percent response above about 24%, passing the limit was not always enough
UBC13 inh – human UBC13 polyubiquitination inhibition; UBC13 polyubiquitin chain formation, TR-FRET; inhibition, % at 20 µM; 330,000 tested, 0.47% active; in the data active = inhibition above about 45%, passing the limit was not always enough; inconclusive = no clear call, values can overlap the other calls
Target sequence (P61088 whole entry, looked up): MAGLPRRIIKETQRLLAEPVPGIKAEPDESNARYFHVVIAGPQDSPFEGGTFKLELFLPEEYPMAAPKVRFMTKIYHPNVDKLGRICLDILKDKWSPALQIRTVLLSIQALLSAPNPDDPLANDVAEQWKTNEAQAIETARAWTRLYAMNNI
MEKK2wt confirm – raises or lowers MEK5 binding to wildtype human MEKK2, retest. shares compounds with MEKK3 PB1 HTS. bead flow cytometry, Alexa488-MEK5 binding to MEKK2 WT; actives lie on both sides. binding response (% of control), % at 10 µM. 5,900 tested, 2.4% active. AID 1892; in the data active = binding response below about 16% or above about 210%; inactive = in between
MEKK2mut confirm – signal of MEK5 binding to mutant human MEKK2, retest | shares compounds with MEKK3 PB1 HTS | bead flow cytometry, Alexa488-MEK5 binding to MEKK2 mutant | percent response, % at 10 µM | 5,900 tested, 2% active | AID 1893; in the data active = percent response mostly above about 71%, no sharp cut-off; inactive = mostly below about 38%;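 note: higher means compound restores mutant binding toward wildtype level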
MEKK3 confirm – MEKK3-MEK5 PB1 inhibition, single concentration confirmation; shares compounds with MEKK3 PB1 HTS; 5,900 tested, 1.8% active; bead flow cytometry, Alexa488-MEK5 binding to MEKK3; active compounds read low; binding response (% of control), % at 10 µM;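 active = binding response below 72% of control, or above a set upper limit, though filed actives all read lower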;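 note: 100% = DMSO only wells and 0% = binding blocked by excess unlabeled MEK5; lower values mean stronger disruption of MEK5 binding to MEKK3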
An asterisk follows results filed as active; ? = inconclusive; / = no result shown; [ ] = remark or other dose.

SMILES	MEKK2 WT-MEK5	MEKK3 PB1 HTS	MEKK2mut PB1 HTS	UBC13 inh	MEKK2wt confirm	MEKK2mut confirm	MEKK3 confirm
CN1CCN(c2ccccc2NC(=O)c2cccc(OCc3ccccc3)c2)CC1	137.0*	111.0	21.0	-0.5	137.0	19.0	105.0
COc1ccnc2c1c(=O)n(Cc1c(F)cccc1Cl)c(=O)n2C	102.0	100.0	4.0	9.4	/	/	/
O=C(NCc1ccco1)C1CC(c2ccc(F)cc2)=NO1 (configuration not stated)	71.0	73.0*[inhibitor]	-14.0	0.8	103.0	5.0	102.0
CCN(CC)c1ccc(/C=N/Nc2ccccc2)c(O)c1	136.0*	106.0	13.0	-3.4	102.0	0.0	105.0
O=C(O)c1ccc(N2C(=O)c3cccc(Oc4ccc(Cl)cc4)c3C2=O)cc1	105.0	106.0	2.0	0.1	/	/	/
Cc1c(C)c(C)c(CO/N=C/c2cccs2)c(C)c1C	101.0	104.0	4.0	4.7	/	/	/
CCN1CCN(C(=S)c2ccc(OCC(=O)NCc3ccccc3)cc2)CC1	96.0	99.0	-2.0	10.4	/	/	/
CC[C@@H](C)C(NC(=O)OC(C)(C)C)c1cn([C@@H](CCC(=O)OC(C)(C)C)C(=O)N2CCN(C(=O)OC(C)(C)C)CC2)nn1 (some centres not stated)	98.0	98.0	2.0	1.7	/	/	/
O=C(c1ccsc1)N1CCCC(Nc2cccc(F)c2)C1 (configuration not stated)	104.0	100.0	4.0	5.3	/	/	/
COc1cccc(NC(=O)C2CCCO2)c1 (configuration not stated)	104.0	105.0	1.0	-1.5	/	/	/
Cn1cc(CN2CCCC(C(=O)Nc3ccc(-c4cccc(F)c4)cc3)C2)cn1 (configuration not stated)	129.0	99.0	12.0	17.3	/	/	/
CCN1CCc2c(C#N)c(N3CCCCC3)nc(NCc3ccccc3)c2C1	158.0*	105.0	27.0	28.0	141.0	13.0	106.0
O=C(N/N=C/c1ccc(OCc2ccccc2)cc1)c1cc[n+](Cc2ccccc2)cc1	153.0*	97.0	21.0	20.8	160.0	26.0	109.0
Cc1ccccc1OCC(=O)NC(=S)Nc1ccc(S(=O)(=O)NC2CCCCC2)cc1	104.0	108.0	5.0	-5.4	/	/	/
CCN1CCN(C(=S)Nc2ccc3nc(N4CCN(CC)CC4)cc(C)c3c2)CC1	106.0	106.0	3.0	7.7	/	/	/
N#Cc1ccc(Cn2c(=O)c(C#N)c3n(c2=O)CCC3)cc1	0.0*[inhibitor]	0.0*[inhibitor]	-21.0	12.0	106.0	6.0	104.0
COc1ccc(CCNC(=O)CC2SC(=NCCC(C)C)NC2=O)cc1OC (configuration not stated)	107.0	150.0*	0.0	20.1	102.0	4.0	103.0
CCCCNC(=O)C1CCN(c2nc(OC)nc(OC)n2)CC1	96.0	124.0*	9.0	13.4	103.0	1.0	102.0
CC(=O)Oc1ccc(N(C(C)=O)S(=O)(=O)c2ccc(C)cc2)c2ccccc12	/	/	/	-1.9	/	/	/
COCCCn1c(=O)c2ccccc2n(Cc2ccc(C)cc2)c1=O	98.0	102.0	1.0	-4.8	/	/	/
CCC(C)[C@H](NC(=O)N1CC(=O)Nc2ccccc21)C(=O)N[C@@H](Cc1c[nH]c2ccccc12)C(=O)O (some centres not stated)	102.0	102.0	3.0	2.0	/	/	/
O=C(Cn1ncn2c(cc3sccc32)c1=O)NC1CCCC1	103.0	99.0	4.0	-4.0	/	/	/
O=C(N1CCCCC1)N1CCC(c2nc3ccccc3[nH]2)CC1	2.0*[inhibitor]	1.0*[inhibitor]	-3.0	18.5	105.0	8.0	106.0
CC(C)CCNC(=O)COc1ccc2c(c1)C(=O)CC(C)(C)O2	98.0	99.0	-3.0	14.3	/	/	/
Cc1cccc(NC(=O)COC(=O)CN2CCCCCC2=O)c1C	/	/	/	10.7	/	/	/
SMILES	MEKK2 WT-MEK5	MEKK3 PB1 HTS	MEKK2mut PB1 HTS	UBC13 inh	MEKK2wt confirm	MEKK2mut confirm	MEKK3 confirm
O=C(CNC(=O)C1CCCCC1)NC1CCCCC1	106.0	102.0	7.0	9.7	/	/	/
O=C(Cc1cccc2ccccc12)N/N=C/c1ccc(F)cc1	113.0	122.0*	6.0	-5.1	95.0	2.0	96.0
COc1ccc(CNCCC(c2ccc(OC(C)C)cc2)c2ccccc2OC)cc1OC (configuration not stated)	156.0*	112.0	28.0*	23.2	148.0	27.0	112.0
Cc1cccc(N(C)S(=O)(=O)c2c(C)noc2C)c1	102.0	101.0	-3.0	5.2	/	/	/
CCC(C)c1ccc(OCC(=O)Nc2ccc3[nH]c(=O)[nH]c3c2)cc1 (configuration not stated)	111.0	198.0*	1.0	-1.8	106.0	5.0	105.0
COc1cc(OC)c2c(c1)C(=O)OC2	106.0	131.0*	0.0	4.9	99.0	2.0	99.0
Cc1cccc(NC(=S)NCc2ccc3c(c2)cc(C)n3C)c1C	66.0*[inhibitor]	78.0*[inhibitor]	5.0	10.2	104.0	1.0	103.0
Cc1cc(N/N=C/c2ccccc2Br)nc2ccccc12	144.0*	99.0	22.0	7.0	136.0	13.0	104.0
O=C(NC1=NCCS1)C1COc2ccccc2O1 (configuration not stated)	-1.0*[inhibitor]	1.0*[inhibitor]	-8.0	6.3	98.0	1.0	99.0
COc1cc(C#N)c(NC(=O)CN2CCN(CCO)CC2)cc1OC	58.0	47.0*[inhibitor]	-14.0	-7.1	102.0	2.0	103.0
CC1CCN(Cc2c(O)ccc3c(=O)c(-c4nc5ccccc5s4)c(N)oc23)CC1	120.0	109.0	7.0	-18.6	/	/	/
CCCCCc1cc(=O)oc2c(C(CCN3CCCCC3)c3ccc4c(c3)OCO4)c(OC)cc(OC)c12 (configuration not stated)	203.0*	110.0	50.0*	13.2	226.0*	73.0*	108.0
O=C(OCC#CCSc1nnc(-c2cccc3ccccc23)o1)c1cccc2[nH]ccc12	/	/	/	12.5	/	/	/
COc1ccc(N2CCC(CNC(=O)Nc3ccc(Cl)cc3)C2)cc1 (configuration not stated)	142.0	141.0*	7.0	-6.7	106.0	2.0	100.0
COc1ccc(CCNC(=O)C(C(=O)c2ccc(F)cc2)n2ccccc2=O)cc1OC (configuration not stated)	94.0	92.0	-3.0	-4.7	/	/	/
Cc1cccc(N2CCN(C(=O)c3ccc(S(=O)(=O)N(C)c4ccccc4)cc3)CC2)c1C	/	/	/	8.0	/	/	/
CCOCC(=O)N1CCN(c2ccccc2OC)CC1	123.0	103.0	53.0*	3.5	100.0	-5.0	100.0
CCOc1ccccc1CN1CCN(C2CCN(c3ccccc3F)CC2)CC1CCO (configuration not stated)	80.0	75.0*[inhibitor]	-8.0	3.6	102.0	-4.0	104.0
O=[N+]([O-])c1cccc(/C=C/c2ccncc2)c1	93.0	93.0	-15.0	-0.2	/	/	/
CC1(C)CC(=O)c2cc(OCC(=O)NCCCN3CCN(c4ccc(F)cc4)CC3)ccc2O1	144.0*	109.0	20.0	23.8	122.0	11.0	101.0
